Source: PubChem BioAssay AID1903 (Southern Research Specialized Biocontainment Screening …, 2009)
“And” between values parts separate entries of the source, which are not always exact repeats. Equal values may be shown once. The whole screen tested about 310,000 compounds, of which about 1,200 (0.39%) were called active. No rule for the calls is given here. The list is a sample of the results. Results with a measured potency or affinity are listed apart.

biological target: Large T antigen (Simian virus 40) (UniProt P03070); test: TAg ATPase/helicase activity blockers – biochemical (AID 1903); settings: SV40 large T antigen ATPase/helicase inhibition assay; at 20 µM; stronger effect = higher value
Sequence (P03070 whole entry, looked up): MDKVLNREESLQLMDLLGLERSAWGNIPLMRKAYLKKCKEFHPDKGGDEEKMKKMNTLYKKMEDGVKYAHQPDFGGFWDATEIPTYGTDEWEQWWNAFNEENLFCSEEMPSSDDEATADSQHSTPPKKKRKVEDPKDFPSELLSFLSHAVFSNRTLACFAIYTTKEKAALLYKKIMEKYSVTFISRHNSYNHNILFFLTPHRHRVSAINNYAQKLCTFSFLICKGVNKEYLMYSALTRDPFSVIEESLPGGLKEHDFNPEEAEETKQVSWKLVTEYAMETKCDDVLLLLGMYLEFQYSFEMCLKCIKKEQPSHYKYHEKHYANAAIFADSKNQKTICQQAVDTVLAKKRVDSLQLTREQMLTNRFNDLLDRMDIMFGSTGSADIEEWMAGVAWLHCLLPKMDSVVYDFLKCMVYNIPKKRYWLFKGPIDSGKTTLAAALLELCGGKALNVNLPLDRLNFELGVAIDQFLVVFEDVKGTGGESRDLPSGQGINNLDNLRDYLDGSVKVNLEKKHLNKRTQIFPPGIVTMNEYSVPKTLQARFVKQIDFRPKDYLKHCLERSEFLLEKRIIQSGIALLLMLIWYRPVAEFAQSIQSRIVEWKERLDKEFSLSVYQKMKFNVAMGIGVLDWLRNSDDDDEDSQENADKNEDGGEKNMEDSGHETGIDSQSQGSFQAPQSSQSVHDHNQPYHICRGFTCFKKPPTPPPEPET

inhibition, inactive:
Cc1cccc(C(=O)NNC(=O)CCn2nnc3ccccc32)c1 1.08%
COCc1cc(C)nc(SCC(=O)Oc2ccccc2)c1C#N 15.3%
COCc1cc(C)nc(SCC(=O)Oc2ccc(Cl)cc2)c1C#N 16%
Cc1cc(C(F)(F)F)nn1Cc1n[nH]c(=S)n1-c1ccc(F)cc1 15.9%
CS(=O)(=O)c1ccc(Cl)c(NC(=O)C2CCCN(C(=O)c3ccc(Cl)cc3)C2)c1 (stereo unspecified) 6.85%
COc1ccc(C(=O)NC(C(=O)NCC(=O)Nc2c(C)cccc2C)C(C)C)cc1 (stereo unspecified) 3.58%
Cc1nn(CC(=O)N2CCOCC2)c(=O)c2nn(-c3ccccc3)c(C)c12 1.18%
COc1cc(O)c(C(CCN2CCN(c3ccccc3)CC2)c2ccc3c(c2)OCO3)c(OC)c1 (stereo unspecified) 7.18%
CC(=O)Oc1ccc2c(C)cc(=O)oc2c1 17%
CC(=O)Oc1cc2oc(=O)cc(C)c2cc1Cl 14.8%
CC(C)N(C(=S)Nc1cccnc1)c1ccccc1 12.6%
COc1ccc(O)c(/C=N/NC(=S)Nc2cccnc2)c1 25.1%
CN(C(=S)Nc1ccc(Oc2ccccc2)cc1)c1ccc(O)cc1 21.8%
Fc1ccc(/C=N/NC(=S)Nc2cccnc2)cc1 7.01%
CC(C)(C)c1ccc(/C=N/NC(=S)Nc2cccnc2)cc1 9.92%
Fc1cccc(F)c1/C=N/NC(=S)Nc1cccnc1 24.5%
NC(=O)c1ccc(NC(=O)CCCNC(=O)c2ccc(Cl)cc2)cc1 8.64%
CCc1ccc(C2=NNC(=Nc3cccc(S(=O)(=O)N(C)C)c3)SC2)cc1 4.35%
CCC(C)N(C(=O)c1csnn1)C(C(=O)NC1CCCC1)c1c(F)cccc1Cl (stereo unspecified) 7.33%
CCN(CC)CCNC(=O)c1ccc(NC(=O)c2ccc(C(=O)c3ccccc3)cc2)cc1 37.6%
Cc1ccc(S(=O)(=O)N2CCOC2CNC(=O)C(=O)NCCc2c[nH]c3ccccc23)cc1 (stereo unspecified) -3.07%
O=C(NCCc1c[nH]c2ccccc12)C(=O)NCC1OCCCN1S(=O)(=O)c1ccccc1 (stereo unspecified) 16.5%
COc1ccc(O)c(C(=O)c2cnc3c(c2)c(=O)[nH]c(=O)n3C)c1 3.44%
Fc1ccc(/C=N\Nc2cccc(F)c2)cc1 8.31%
Cc1ccc(N(C(=O)Cc2c[nH]c3ccccc23)C(C(=O)NC2CCCCC2)c2ccco2)cc1 (stereo unspecified) -1.52%
CN(C)CCCOc1ccc2c(c1)Sc1ccccc1CC2=O -4.85%
Oc1cc(O)c2c(c1)O[C@H](c1ccc(O)c(O)c1)[C@H](O)C2 37.1%
O=C(O[C@@H]1Cc2c(O)cc(O)cc2O[C@@H]1c1cc(O)c(O)c(O)c1)c1cc(O)c(O)c(O)c1 -0.22%
O=C1c2c(O)cc(O)cc2O[C@H](c2ccc(O)c(O)c2)[C@H]1O 7.35%
O=C1c2c(O)cc(O)cc2O[C@H](c2ccc(O)c(O)c2)[C@@H]1O 5.87%
COc1cc(C(=S)N2CCOCC2)cc(OC)c1OS(=O)(=O)c1ccc(C)cc1 3.46%
Cc1csc(Sc2ccc([N+](=O)[O-])cc2C(=O)OCC(=O)NC2CCCC(C)C2C)n1 (stereo unspecified) 16.8%
CC(C)C(=O)NNC(=O)c1csc(CS(=O)(=O)c2ccc(Cl)cc2)n1 9.42%
Cc1cnc(C(=O)NC2CCSc3ccccc32)cn1 (stereo unspecified) 9.84%
CC(C)[C@@H]1CC[C@@H](C)c2c(-c3ccccc3)n[nH]c21 -1.85%
CN1CCC(=C2c3ccccc3C(O)c3ccccc32)CC1 (stereo unspecified) 5.26%
CN1CCc2cc3c(c4c2[C@H]1[C@H](O)c1ccccc1-4)OCO3 14.8%
COc1cc2c(cc1OC)C(Cc1ccc(O)cc1)N(C)CC2 (stereo unspecified) 2.71%
COc1ccc2c(c1O)-c1ccccc1CCN(C)C2 20.8%
COc1c(O)ccc2c1CN1CCc3cc4c(cc3C1C2)OCO4 (stereo unspecified) 58.7%
CN1CCc2cccc3c2[C@@H]1Cc1ccc(O)c(O)c1-3 39.9%
CCC(C)NCCC(=O)Nc1ccc(Cl)c(S(=O)(=O)Nc2ccc(Cl)cc2)c1 (stereo unspecified) 7.37%
O=C(Nc1cccc(-c2nn[nH]n2)c1)c1ccc(Cl)s1 8.59%
Cc1cc(C(=O)Nc2cccc(C(=O)O)c2)c(C)o1 4.39%
CC(C)(C)c1cc(N)n(-c2ccc(C(=O)O)cc2)n1 11.4%
C/C(CC(=O)Nc1ccc(N(C)C)cc1)=N\NC(=O)c1ccc(F)cc1 29.8%
C/C(CC(=O)Nc1ccc(N(C)C)cc1)=N\NC(=O)c1ccccn1 28.2%
C/C(CC(=O)Nc1ccccn1)=N\NC(=O)c1ccc2ccccc2c1 -45.2%
CCC(=O)N/N=C(\C)CC(=O)Nc1ccc2ccccc2c1 11.7%
C/C(CC(=O)Nc1ccc(N(C)C)cc1)=N\NC(=O)c1ccc(C(C)(C)C)cc1 9.71%
COc1ccc(NC(=O)C/C(C)=N/NC(=O)c2cnccn2)cc1 -3.03%
Cc1ccc(N(Cc2ccc(C(=O)Nc3c(C)n(C)n(-c4ccccc4)c3=O)cc2)S(C)(=O)=O)cc1C 9.36%
O=C1[C@@H]2Cc3c([nH]c4ccccc34)C(c3ccccc3)N2C(=O)CN1CCO (stereo partly specified) 9.64%
CCC(C)NC(=O)CCc1nnc2ccc(N3CCC(C)CC3)nn12 (stereo unspecified) 6.91%
Cc1ccc(N=Nc2ccc(N)cc2C)c(S(N)(=O)=O)c1 10.1%
O=S(=O)(O)c1cccc(N=Nc2c(O)ccc3ccccc23)c1 7.77%
Oc1ccc(Cl)cc1N=Nc1ccccc1 8.08%
Nc1cc(S(=O)(=O)O)cc([N+](=O)[O-])c1O 23%
C#CCOCCOCCOCCNc1nc(N2CCN(C(=O)C([C@@H](C)CC)n3cc(C(N)Cc4ccc(O)cc4)nn3)CC2)nc(N2CCN(C(=O)[C@H](CCC(=O)O)n3cc(C(N)Cc4ccc(O)cc4)nn3)CC2)n1 (stereo partly specified) 18.6%
CN(CC(=O)Nc1ccc(Cl)cc1)CC(=O)Nc1ccc(F)c(F)c1F -109%
O=C(NCc1ccccn1)C1CCCN(S(=O)(=O)c2cccc3nsnc23)C1 (stereo unspecified) 9.56%
O=C(c1ccc(Oc2ccc(C(F)(F)F)cc2[N+](=O)[O-])cc1)N1CCOCC1 1.7%
O=C(Nc1cccc(Br)c1)c1ccc(CN2CCc3ccccc3C2)cc1 6.55%
Nc1nc(Nc2ccccc2)nc(N2CCOCC2)c1[N+](=O)[O-] 0.42%
Nc1sc(-c2ccccc2)cc1C(=O)O 4.81%
CCOC(=O)c1cc(CC)sc1N 14.6%
COC(=O)c1cc(-c2ccccc2)sc1N 11.1%
CCOC(=O)c1cc(-c2ccccc2)sc1N 6.85%
CC(OC(=O)c1oc2ccccc2c1CSC1CCCCC1)C(=O)NC(N)=O (stereo unspecified) 6.96%
Cc1[nH]c2ccc(C(=O)NCCCN3CCN(C)CC3)cc2c1C 15.6%
O=C(/C=C/c1ccccc1)N1CCN(c2ccc([N+](=O)[O-])c(N3CCOCC3)c2)CC1 9.06%
Cc1ccc(CNc2ccc(N3CCOCC3)cc2)s1 14.2%
CCc1ccc(CNc2ccc(N3CCN(C(C)=O)CC3)cc2)cc1 9.55%
CC(=O)N1CCN(c2ccc(NCc3ccccc3)cc2)CC1 8.55%
CC(=O)N1CCN(c2ccc(NCc3ccc(C)cc3)cc2)CC1 14.1%
COc1ccc(CNC(=O)CCCn2nc(C)c3c(C)n(-c4ccccc4)nc3c2=O)cc1 12.9%
CCOc1ccccc1-c1noc(CCC(=O)Nc2cccnc2)n1 10.5%
COc1ccc(-c2c(-c3ccc(OCC(=O)NN)cc3O)n[nH]c2C)cc1OC 5.82%
C=C(C)COc1ccc(-c2n[nH]c(C)c2-c2ccc(OC)c(OC)c2)c(O)c1 13.9%
N#C[C@H]1C2OC2c2ccccc2N1C(=O)c1ccccc1 (stereo partly specified) 3.71%
O=c1cc(CO)oc(CN2CCN(c3ccccc3)CC2)c1O 3.29%
COc1ccc(Cl)cc1NC(=S)Nc1cccnc1 5.19%
CC(=O)O[C@]1(C(C)=O)CCC2C3C=C(C)C4=CC(=O)CC[C@]4(C)C3CC[C@@]21C (stereo partly specified) 6.68%
CC(=O)O[C@]1(C(C)=O)CC[C@H]2[C@@H]3C=C(C)C4=CC(=O)CC[C@]4(C)[C@H]3CC[C@@]21C 24.3% and 8.14%
CC(=O)O[C@]1(C(C)=O)CC[C@H]2[C@@H]3C[C@H](C)C4=CC(=O)CC[C@]4(C)[C@H]3CC[C@@]21C 21.1% and 1.31%
Cc1ccccc1NC(=O)CN1C(=O)COc2ccc(S(=O)(=O)N3CCCC3)cc21 2.93%
O=C(Nc1ccncc1)Nc1ccc(Cl)cc1 10.4%
Cc1cc(C(=O)NCc2ccco2)c2cc(F)ccc2n1 5.22%
CCCCn1c(N)c(N(CCC(C)C)C(=O)c2cc(-c3ccco3)nc3ccccc23)c(=O)[nH]c1=O 28.5%
CCOc1ccc(C(=O)NC2CC(=O)N(c3ccc4c(c3)OCCO4)C2)cc1 (stereo unspecified) 30.1%
Cc1cccc(/C=C/C(=O)c2ccc([N+](=O)[O-])o2)c1 27.2%
COc1ccc(/C=C/C(=O)c2ccc([N+](=O)[O-])o2)cc1 2.57%
O=C(/C=C/c1ccc(Cl)cc1)c1ccc([N+](=O)[O-])o1 34.3%
Cc1cccc(NC(=O)c2ccc([N+](=O)[O-])o2)c1C -1.78%
COc1ccc(/C=C/C(=O)c2ccc([N+](=O)[O-])o2)cc1OC 17.4%
Cc1ccc(/C=C/C(=O)c2ccc([N+](=O)[O-])o2)cc1 24.6%
